# Source: PubChem BioAssay
# The source made the active and inactive calls. How the calls were made is not given here.
# Target: Pantothenate synthetase (Mycobacterium tuberculosis (strain ATCC 25618 / H37Rv)) (UniProt P9WIL5)
# Experiment: Recombinant Mtb pantothenate synthetase (PanC) inhibitors, coupled enzyme, confirmatory (AID 375);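 further: 0% = full reaction with vehicle and 100% = no enzyme background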
# Conditions: coupled enzyme assay; at 10 µM, hits give high values
# Sequence of Pantothenate synthetase (Mycobacterium tuberculosis (strain ATCC 25618 / H37Rv)) (P9WIL5 whole entry, looked up): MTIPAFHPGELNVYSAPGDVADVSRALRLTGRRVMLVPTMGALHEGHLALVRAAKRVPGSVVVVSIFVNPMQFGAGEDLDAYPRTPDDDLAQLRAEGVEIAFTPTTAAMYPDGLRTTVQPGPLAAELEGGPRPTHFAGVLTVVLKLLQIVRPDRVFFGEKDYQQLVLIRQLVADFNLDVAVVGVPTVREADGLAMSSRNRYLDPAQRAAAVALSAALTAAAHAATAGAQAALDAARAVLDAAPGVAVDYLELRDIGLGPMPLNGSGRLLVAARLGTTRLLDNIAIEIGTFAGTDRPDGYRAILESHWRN
row,SMILES,inhibition
1,Cn1c(=O)c2c(nc(NCc3ccco3)n2C/C=C/c2ccccc2)n(C)c1=O,0% (inactive)
2,Cc1onc(-c2c(Cl)cccc2Cl)c1C(=O)N1CCc2ccccc21,0% (inactive)
3,NC(=O)c1cc(-c2ccccc2)nc(Oc2ccccc2)n1,1% (inactive)
4,O=S1(=O)C=C(Oc2ccc(F)cc2)c2ccccc21,4% (inactive)
5,COCCNC(=O)c1ccc(CS(=O)(=O)c2ccc(OC)cc2)o1,0% (inactive)
6,O=C(COC(=O)c1cc(S(=O)(=O)N2CCOCC2)cs1)c1ccccc1,0% (inactive)
7,Cc1ccc(NC(=O)CNc2cccc(C)c2C)c(C)c1,0% (inactive)
8,COc1ccc(C)cc1-n1nnnc1SCC(=O)Nc1cc(C)on1,0% (inactive)
9,CCOC(=O)c1cc(C(C)(C)C)oc1CN,0% (inactive)
10,Cc1[nH]nc2c1C(CCc1ccccc1)C(C#N)=C(N)O2 (stereo not drawn),0% (inactive)
11,O=C(OCC#CCSc1nc2ccccc2o1)c1ccco1,0% (inactive)
12,O=C(c1ccco1)N1CCN(CCCCN2C(=O)c3ccccc3C2=O)CC1,5% (inactive)
13,CCc1ccc(NS(=O)(=O)c2ccc3[nH]cc(C(=O)N4CCCCC4)c(=O)c3c2)cc1,0% (inactive)
14,NC1=NC(c2ccc(Br)cc2)n2c(nc3ccccc32)N1 (stereo not drawn),0% (inactive)
15,CC(C)(C)NC(=O)CSc1nnc(-c2ccccn2)n1-c1ccccc1,0% (inactive)
16,c1ccc2c(c1)C(=Nn1cnnc1)c1ccccc1-2,0% (inactive)
17,Cn1c(Cc2ccccc2)nnc1SCC(=O)N1CCOCC1,0% (inactive)
18,Cc1cc(C)n(C(=O)CNC(=O)C2COc3ccccc3O2)n1 (stereo not drawn),1% (inactive)
19,Cc1ccc(CC2SC(=O)NC2=O)cc1Cl (stereo not drawn),0% (inactive)
20,O=C(Nc1ccc(N2CCOCC2)c(Cl)c1)c1ccc(Br)o1,0% (inactive)
21,CCN1CCN(c2nc3c(C)cccn3c(=O)c2/C=C(\C#N)S(=O)(=O)c2ccccc2)CC1,0% (inactive)
22,CCOC(=O)CN1C2=NCCN2c2ccccc21,6% (inactive)
23,COc1cccc(NC(=O)CSc2nnc(-c3cccs3)n2C)c1,0% (inactive)
